Experimental data as given in PubChem BioAssay (NCI).
“And” between values parts separate entries of the source, which are not always exact repeats. Equal values may be shown once. The panel holds about 79,000 compounds, 15% with a hit somewhere; the sample as a whole holds those more often. The source made the active and inactive calls. Cut-off read from the data, not from the text of the source: active = growth inhibition above about 70%; inactive = the rest.

Columns and labels:
[1] = NCI Yeast Anticancer Drug Screen. Data for the rad50 strain (AID 155);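 note: 0% = growth of vehicle-only cultures of the same strain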; details: S. cerevisiae rad50 strain growth inhibition, hits give high values
Method in brief: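 Readout: growth inhibition relative to vehicle-treated cultures. Compound exposure was carried out in a genetically defined yeast strain deficient in DNA damage repair.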

[2] = NCI Yeast Anticancer Drug Screen. Data for the mec2-1 strain (AID 157); details: S. cerevisiae mec2-1 strain, hits give high values
Method in brief: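 Test agents were screened against the mec2-1 yeast strain, with defined DNA repair or cell cycle alteration. Growth was scored as inhibition against vehicle-only controls.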

[3] = NCI Yeast Anticancer Drug Screen. Data for the sgs1 mgt1 strain (AID 161);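 note: 0% = growth of cultures given vehicle only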; details: S. cerevisiae sgs1 mgt1 strain, hits give high values
Method in brief: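 Inhibition of yeast growth, normalised to vehicle-treated controls, is reported for a strain bearing genetic alterations in DNA damage repair.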

[4] = NCI Yeast Anticancer Drug Screen. Data for the cln2 rad14 strain (AID 165);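 note: 0% = growth equal to vehicle treated cultures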; details: S. cerevisiae cln2 rad14 strain, hits give high values
Method in brief: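 Growth of compound-exposed yeast (cln2 rad14 genotype) measured and expressed as inhibition relative to vehicle.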

[5] = NCI Yeast Anticancer Drug Screen. Data for the bub3 strain (AID 167); details: S. cerevisiae bub3 mutant strain, hits give high values
Method in brief: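 Readout: yeast growth inhibition, expressed relative to vehicle-only wells. The test organism is a mutant strain from a panel with lesions in DNA repair or checkpoint genes.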

[6] = NCI Yeast Anticancer Drug Screen. Data for the mlh1 rad18 strain (AID 175); details: S. cerevisiae mlh1 rad18 strain growth inhibition, hits give high values
Method in brief: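 In this whole-cell yeast screen, a strain with altered DNA damage repair is challenged with compound, and its growth is measured against matched vehicle-treated controls.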

[7] = at 5.0 µM (retest, dose inferred, filed as 0.5)
[8] = at 50.0 µM (retest, dose inferred, filed as 5.0)

Measured: growth inhibition

c1ccc(CCc2c[nH]c3ccccc23)cc1
active: [3]; at 50.0 µM 72.5% | [5]; at 50.0 µM 87.5%
inactive: [1]; [7] -7% | [1]; [8] -1% | [1]; at 50.0 µM 59.6% | [2]; [7] 0% | [2]; [8] 0% | [2]; at 50.0 µM 27.5% | [3]; [7] -7% | [3]; [8] 12% | [4]; [7] -52% | [4]; [8] -2% | [4]; at 50.0 µM 5.9% | [5]; [7] -14% | [5]; [8] 41% | [6]; [7] -8% | [6]; [8] 43% | [6]; at 50.0 µM 49%

O=C(NCCc1c(-c2ccccc2)[nH]c2ccccc12)C(F)(F)F
inactive: [1]; [7] 11% | [1]; at 50.0 µM 46.6% | [2]; [7] -3% | [2]; at 50.0 µM 49.8% | [3]; [7] 10% | [4]; [7] -2% | [4]; at 50.0 µM 59.2% | [5]; [7] -10% | [6]; [7] 3% | [6]; at 50.0 µM 60.3%
active: [3]; at 50.0 µM 79.5% | [5]; at 50.0 µM 72.5%

CCOC(=O)N1CCN(c2cc(C)nc3cc(OC)ccc23)CC1
inactive: [1]; [7] 4% | [1]; [8] -4% | [1]; at 50.0 µM 21.1% | [2]; [7] -1% | [2]; [8] 1% | [2]; at 50.0 µM 5.9% | [3]; [7] 0% | [3]; [8] -5% | [3]; at 50.0 µM 17.6% | [4]; [7] -1% | [4]; [8] -5% | [5]; [7] 3% | [5]; [8] 1% | [5]; at 50.0 µM 59.5% | [6]; [7] 0% | [6]; [8] -7% | [6]; at 50.0 µM 38.9%

COc1ccccc1OC(=O)Oc1ccccc1OC
inactive: [1]; [7] -1% | [1]; [8] 19% | [1]; at 50.0 µM 36.6% | [2]; [7] -3% | [2]; [8] -3% | [2]; at 50.0 µM -11.1% | [3]; [7] -1% | [3]; [8] 12% | [3]; at 50.0 µM 9.45% | [4]; [7] 4% | [4]; [8] 4% | [4]; at 50.0 µM -37.4% | [6]; [7] -4% | [6]; [8] -5% | [6]; at 50.0 µM 50%

O=[N+]([O-])c1cccc(S(=O)(=O)N/N=C/c2cc(I)cc([N+](=O)[O-])c2O)c1
inactive: [1]; [7] 5% | [1]; [8] 6% | [1]; at 50.0 µM 25.1% | [2]; [7] 5% | [2]; [8] 2% | [2]; at 50.0 µM 13.1% | [4]; [7] -1% | [4]; [8] 2% | [4]; at 50.0 µM 7.85% | [5]; [7] 2% | [5]; [8] -1% | [5]; at 50.0 µM 4.7% | [6]; [7] 6% | [6]; [8] 8% | [6]; at 50.0 µM 45.9%

CCCN(CCC)CC(O)c1cc(-c2ccccc2)nc2c(Cl)cc(Cl)cc12 (stereo not given)
inactive: [1]; [7] 3% | [2]; [7] -2% | [4]; [7] -5% | [5]; [7] -1% | [6]; [7] -2%
active: [1]; [8] 90% | [1]; at 50.0 µM 98.3% | [2]; [8] 100% | [2]; at 50.0 µM 98.2% | [4]; [8] 99% | [4]; at 50.0 µM 97.8% | [5]; [8] 99% | [5]; at 50.0 µM 98.2% | [6]; [8] 94% | [6]; at 50.0 µM 92.2%

CCCCCCCCCCCCCCCCCO
active: [1]; at 50.0 µM 71% | [5]; at 50.0 µM 75.2% | [6]; at 50.0 µM 77.8%
inactive: [1]; [7] -4% | [1]; [8] 6% | [2]; [7] -3% | [2]; [8] -7% | [2]; at 50.0 µM 63.3% | [3]; [7] -3% | [3]; [8] 7% | [3]; at 50.0 µM 50% | [5]; [7] 10% | [5]; [8] 8% | [6]; [7] -9% | [6]; [8] -3%

Cc1cc(C)nc(/C=C/c2ccc(/C=C/c3cc(C)cc(C)n3)cc2)c1
inactive: [1]; [7] -20% | [1]; [8] -4% | [2]; [7] -8% | [2]; [8] 4% | [2]; at 50.0 µM 2.65% | [3]; [7] 7% | [3]; [8] -1% | [3]; at 50.0 µM 11.9% | [4]; [7] -4% | [4]; [8] -11% | [4]; at 50.0 µM -19.6% | [5]; [7] -7% | [5]; [8] -11% | [5]; at 50.0 µM 0.4% | [6]; [7] -11% | [6]; [8] 3% | [6]; at 50.0 µM 5.5%

C/C(=N\NC(=S)NCc1ccccc1)c1nccnc1C
inactive: [1]; [7] 23% | [2]; [7] 19% | [3]; [7] 35% | [5]; [7] 52% | [6]; [7] 27%
active: [1]; [8] 98% | [1]; at 50.0 µM 90.9% | [2]; [8] 99% | [2]; at 50.0 µM 89% | [3]; [8] 99% | [3]; at 50.0 µM 82.9% | [5]; [8] 99% | [5]; at 50.0 µM 83.3% | [6]; [8] 98% | [6]; at 50.0 µM 91.7%

CCCCCCn1c(SCC)c2ccccc2c1-c1nc(F)nc(F)n1
active: [1]; at 50.0 µM 89.1% | [2]; at 50.0 µM 92.8% | [4]; at 50.0 µM 88.7% | [5]; at 50.0 µM 88.5% | [6]; at 50.0 µM 87.9%
inactive: [1]; [7] -14% | [1]; [8] 5% | [2]; [7] -40% | [2]; [8] -10% | [4]; [7] 14% | [4]; [8] 52% | [5]; [7] 24% | [5]; [8] 36% | [6]; [7] 10% | [6]; [8] 34%

COC(=O)C12Oc3ccc(-c4ccc5c(c4O)C(O)=C4C(=O)CC(C)C(O)C4(C(=O)OC)O5)c(O)c3C(O)=C1C(=O)CC(C)C2O (stereo not given)
inactive: [1]; [7] 57% | [2]; [7] 61% | [3]; [7] 37% | [4]; [7] 6% | [6]; [7] 57%
active: [1]; [8] 97% | [1]; at 50.0 µM 90.5% | [2]; [8] 96% | [2]; at 50.0 µM 88.3% | [3]; [8] 98% | [3]; at 50.0 µM 82.5% | [4]; [8] 96% | [4]; at 50.0 µM 91.2% | [6]; [8] 97% | [6]; at 50.0 µM 80.8%

CC12CC(Br)(Br)C(=O)C3C1CCCC32
active: [3]; at 50.0 µM 86.8% | [5]; [7] 74% | [5]; at 50.0 µM 87% | [6]; [7] 74% | [6]; [8] 79% | [6]; at 50.0 µM 87%
inactive: [1]; [7] 51% | [1]; [8] 31% | [1]; at 50.0 µM 48.9% | [2]; [7] 48% | [2]; [8] 60% | [2]; at 50.0 µM 41% | [3]; [7] 37% | [3]; [8] -38% | [5]; [8] 59%

O=C1NN(C2=NNC3(C(=O)N2)c2ccccc2-c2ccccc23)C(c2ccccc2)=N/C1=C/c1ccc(O)cc1
inactive: [1]; [7] 1% | [1]; [8] -14% | [1]; at 50.0 µM 21.4% | [2]; [7] -14% | [2]; [8] 9% | [2]; at 50.0 µM 50% | [4]; [7] -6% | [4]; [8] 21% | [4]; at 50.0 µM 7% | [5]; [7] -14% | [5]; [8] 9% | [6]; [7] -43% | [6]; [8] 28%
active: [5]; at 50.0 µM 81.5% | [6]; at 50.0 µM 83.2%

CCCCc1ccc2nc(C)cc(N/N=C/c3ccc4c(c3)OCO4)c2c1
inactive: [1]; [7] 9% | [1]; [8] 20% | [1]; at 50.0 µM 66.7% | [2]; [7] 1% | [2]; [8] 19% | [2]; at 50.0 µM 22% | [4]; [7] -3% | [4]; [8] 2% | [4]; at 50.0 µM 15.9% | [5]; [7] -4% | [5]; [8] 1% | [5]; at 50.0 µM 6.6% | [6]; [7] 9% | [6]; [8] 35% | [6]; at 50.0 µM 29.8%

CCCCCCCCCCCCCCOC(=O)C(N)Cc1ccc(O)cc1 (stereo not given)
inactive: [1]; [7] 7% | [2]; [7] 1% | [4]; [7] 1% | [5]; [7] 3% | [6]; [7] 7%
active: [1]; [8] 97% | [1]; at 50.0 µM 98.6% | [2]; [8] 98% | [2]; at 50.0 µM 99.2% | [4]; [8] 94% | [4]; at 50.0 µM 95.1% | [5]; [8] 98% | [5]; at 50.0 µM 98.5% | [6]; [8] 97% | [6]; at 50.0 µM 98.8%

O=C(Nc1ccc(S(=O)(=O)NC2CCCCC2)cc1)OC1CCCCC1
active: [1]; [8] 95% | [1]; at 50.0 µM 92.9% | [2]; [8] 98% | [2]; at 50.0 µM 93.4% | [3]; [8] 92% | [3]; at 50.0 µM 94.3% | [5]; [8] 95% | [5]; at 50.0 µM 92.3% | [6]; [8] 95% | [6]; at 50.0 µM 94%
inactive: [1]; [7] 14% | [2]; [7] 30% | [3]; [7] 66% | [5]; [7] 10% | [6]; [7] 11%

CC(=O)OCC(=O)[C@@]1(O)CC[C@H]2[C@@H]3CCC4=CC(=O)C=C[C@]4(C)[C@@]3(F)[C@@H](O)C[C@@]21C
active: [6]; [8] 71%
inactive: [1]; [7] -27% | [1]; [8] 41% | [1]; at 50.0 µM 0.4% | [2]; [7] 1% | [2]; [8] 16% | [2]; at 50.0 µM -2.8% | [3]; [7] -4% | [3]; [8] 59% | [3]; at 50.0 µM 17.4% | [5]; [7] -2% | [5]; [8] 51% | [5]; at 50.0 µM 17.6% | [6]; [7] -3% | [6]; at 50.0 µM 15.6%

Nc1ncnc2c1ncn2C1OC(CO)C(O)C1O (stereo not given)
inactive: [1]; at 50.0 µM -12.3% and 53.1% and 0.85% | [2]; at 50.0 µM -10.9% and 11.8% and -9.1% | [3]; at 50.0 µM -1.8% and 43.4% and 5.55% | [4]; at 50.0 µM 14.6% and -0.75% and -5.05% | [5]; at 50.0 µM 4.6% and 18.7% and 26.4% | [6]; at 50.0 µM -23.1% and 27.6% and 19.4%

COc1cccc(CC2N(S(=O)(=O)c3ccc(C)cc3)CCC23C(=O)Nc2ccccc23)c1OC (stereo not given)
active: [1]; [8] 94% | [1]; at 50.0 µM 91.8% | [2]; [8] 96% | [4]; [8] 93% | [5]; [8] 96% | [5]; at 50.0 µM 80.7% | [6]; [8] 96% | [6]; at 50.0 µM 92.2%
inactive: [1]; [7] 10% | [2]; [7] 2% | [2]; at 50.0 µM 69.4% | [4]; [7] -3% | [4]; at 50.0 µM 39% | [5]; [7] -3% | [6]; [7] 3%
